# In PubChem BioAssay AID485364 (National Center for Advancing Translational Sciences (NCATS), 2010):
# Out of some 360,000 compounds screened, about 11,000 (3.1%) were called active. Another 4% or so got no clear call; they are omitted. Calls follow the shape of the dose curve; as a rule, active = well fitted inhibition curve with a large enough effect; inconclusive = small, poorly fitted or top-dose-only effect; inactive = no such curve, though single readings can be large or run the other way. The entries come from a sample that favours actives as a whole.
# Biological target: Schistosoma mansoni thioredoxin glutathione reductase (TGR) (UniProt Q962Y6)
# Experiment: qHTS Assay for the Inhibitors of Schistosoma Mansoni Peroxiredoxins; also: nearly all actives have a fitted effect of over 60% in size
# Settings: purified TGR, DTNB reduction, TNB absorbance 405 nm; series mostly up to 114 µM; activity change, negative = inhibition: at the top concentration
# Procedure, shortened: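 Kinetic colorimetric format: TGR-catalysed, NADPH-driven DTNB reduction monitored via TNB absorbance. Enzyme dispensed at 20 nM; compound exposure 15 min at room temperature before reaction start.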
# % is scaled to controls: 0 for no effect and ±100 for the full control effect; potency is read from the fitted curve at half-maximal effect.
SMILES,"activity change, negative = inhibition",Potency
Cc1cccc(NC(=O)c2ccc3nc(C(C)C)oc3c2)c1C,1.6% (inactive),–
COC(C(=O)NCc1ccccc1C)c1ccccc1 (stereo not drawn),-0.709% (inactive),–
O=C(Nc1ccccc1N1CCCCC1)c1ccc2nccnc2c1,–,79.4 µM (active)
N#Cc1ccc(-c2cccs2)nc1SCc1ccc(Br)cc1,-18.7% (inactive),–
CC1CCCN(CC(=O)Nc2cc(Cl)ccc2Oc2ccccc2)C1 (stereo not drawn),3.98% (inactive),–
CCCCc1nn2c(=O)cc(COC(=O)c3ccc(NC(=O)c4ccccc4C)cc3)nc2s1,4.45% (inactive),–
CC1Cc2cc(S(=O)(=O)CCC(=O)Nc3ccc(F)c(Cl)c3)ccc2N1C(=O)C1CC1 (stereo not drawn),1.79% (inactive),–
COc1ccc(CCNc2nc(-c3ccc(F)cc3)cc(C(F)(F)F)n2)cc1OC,7.8% (inactive),–
Cc1ccc(S(=O)(=O)c2nc(-c3ccco3)oc2SCC(=O)Nc2ccc(F)cc2)cc1,–,inactive
O=C(NCc1ccco1)c1ccc([N+](=O)[O-])cc1Cl,-30.4% (inactive),–
CC(=O)c1ccc(NC(=O)CSc2nc(-c3ccccc3F)nc3c2c(=O)n(C)c(=O)n3C)cc1,-9.4% (inactive),–
Cc1cc(C)c(OCC(=O)N/N=C/c2ccco2)c(C)c1,3.94% (inactive),–
COc1ccccc1CNC(=O)CCCn1c(=O)c2ccccc2n(CC(=O)Nc2ccc(C)cc2Cl)c1=O,6.54% (inactive),–
CCc1ccc(NC(=O)c2cc(S(=O)(=O)N3CCCC(C)C3)cn2C)cc1 (stereo not drawn),-0.776% (inactive),–
COc1ccc(NC(=O)CCCc2nnc3n(CCC(C)C)c(=O)c4sccc4n23)c(OC)c1,4.6% (inactive),–
COc1ccc(Cl)cc1NC(=O)CCC(=O)c1ccc(C)cc1,3.91% (inactive),–
O=C(NCc1ccco1)/C(=C/c1ccco1)NC(=O)c1ccccc1,–,39.8 µM (active)
CS(=O)(=O)C1=NN2C(=N)/C(=C\c3ccc(OCCOc4ccccc4)cc3)C(=O)N=C2S1,-3.42% (inactive),–
COC(=O)c1ccccc1SC1CC(=O)N(c2cccc(C)c2)C1=O (stereo not drawn),–,50.1 µM (active)
COc1ccc(-n2c(SC)nc(O)cc2=O)cc1,-1.27% (inactive),–
CCn1c(SC)nc(O)c(C(c2ccc(OC)c(O)c2)c2c(O)nc(SC)n(CC)c2=O)c1=O,–,3.98 µM (active)
COc1cc(OC)cc(-c2nc3nc(C)c(CCC(=O)Nc4ccccc4)c(C)n3n2)c1,-3.65% (inactive),–
COc1ccc(C2c3c(oc4ccccc4c3=O)C(=O)N2Cc2ccc3c(c2)OCO3)cc1 (stereo not drawn),4.84% (inactive),–
Cc1cccc(N2CCN(C(=O)c3cc4c(=O)oc5ccccc5c4s3)CC2C)c1 (stereo not drawn),4.3% (inactive),–
COc1ccccc1-c1cc(C(F)(F)F)nc(S(=O)(=O)CCCC(=O)Nc2cc(C)ccc2O)n1,-34.7% (inactive),–
CC1=Nc2cc(C(=O)N3CCC(C)CC3)ccc2Sc2ccc(Cl)cc21,12.6% (inactive),–

SMILES,"activity change, negative = inhibition",Potency
Cc1ccc2[nH]c3c(=O)n(CC(=O)NC(C)C)ncc3c2c1,-3.07% (inactive),–
O=C(NCc1ccco1)c1cnn2c(C(F)(F)F)cc(-c3ccco3)nc12,–,50.1 µM (active)
CC(C)CN(CC(C)C)C(=O)CN1c2cccc3cccc(c23)S1(=O)=O,-11.9% (inactive),–
CCC1CCCCN1C(=S)Nc1ccc(C(C)=O)cc1 (stereo not drawn),-6.57% (inactive),–
CCc1nc2c(cnn2-c2ccc(C)cc2)c(=O)n1-c1ccc(C)cc1,9.53% (inactive),–
NC1=NC(c2cc(F)cc(F)c2)n2c(nc3ccccc32)N1 (stereo not drawn),-2.89% (inactive),–
COc1ccc(S(=O)(=O)/N=C2\C=C(NS(=O)(=O)c3ccccc3)C(=O)c3ccccc32)cc1,–,35.5 µM (active)
CCN(CC)C(CNC(=O)CSc1nnnn1-c1cccc(F)c1)c1ccco1 (stereo not drawn),0% (inactive),–
N#C/C(=C\c1ccccc1F)c1nc2ccccc2c(=O)[nH]1,7.82% (inactive),–
O=[N+]([O-])c1cccc(S(=O)(=O)NCc2ccccn2)c1,-6.1% (inactive),–
Cc1ccc(CNC(=O)CCc2c(C)nn(-c3ccc(N4CCCC4)nn3)c2C)cc1,2.15% (inactive),–
CCN(CC(=O)Nc1ccc(C)c(S(=O)(=O)N(C)C)c1)Cc1ccccc1,-15.6% (inactive),–
COc1ccc(OCCCn2c(C3CC(=O)N(c4ccc(F)cc4)C3)nc3ccccc32)cc1 (stereo not drawn),-0.0863% (inactive),–
O=C(c1cc(-c2ccco2)nc2ccccc12)N(Cc1nnc(-c2ccc(Cl)cc2)o1)C1CC1,–,8.91 µM (active)
CCCn1ccc2c(OCC(=O)NCc3ccc(F)cc3)cccc2c1=O,10.9% (inactive),–
CC(CCc1ccccc1)NC(=O)c1cnc(Cl)c(Cl)c1 (stereo not drawn),4.28% (inactive),–
Cc1c(NC(=O)CCCOc2ccccc2)cccc1[N+](=O)[O-],-7.24% (inactive),–
Cc1ccccc1OCc1nc2c3cnn(-c4ccccc4F)c3ncn2n1,0.293% (inactive),–
CCS(=O)(=O)c1cc([N+](=O)[O-])c(Sc2ccccc2N)s1,–,20 µM (active)
CS(=O)(=O)c1ccc2c(c1)SC1=NC(=O)/C(=C/c3ccco3)C(=N)N12,–,20 µM (active)
COc1ccc2c(c1)C=C(C(=O)NCc1cc(Br)ccc1OC)CO2,-6.94% (inactive),–
CSc1sc(C(=O)NC(=O)NCc2cccnc2)c(C)c1-c1ccon1,–,inactive
Cc1cc(OC(C)C(=O)Nc2sc3c(c2C(N)=O)CCCC3)ccc1Cl (stereo not drawn),11.2% (inactive),–
CC(C)c1ccc(C2C(C#N)=C(N)Oc3c2oc(CO)cc3=O)cc1 (stereo not drawn),17.8% (inactive),–
O=C(Nc1ccccc1Cl)N1CCC(CN2CCCCC2)CC1,2.55% (inactive),–
Cc1cc(C)c2c(NC(=O)C3CC3)nn(C)c2n1,13.4% (inactive),–

SMILES,"activity change, negative = inhibition",Potency
CC(=O)c1c(C)n(S(=O)(=O)c2ccc(Cl)cc2)c2ccc(NS(=O)(=O)c3ccc(Cl)cc3)cc12,-17.9% (inactive),–
COc1ccc(NC(=O)C2CCCN(S(=O)(=O)c3c(C)[nH]c(=O)[nH]c3=O)C2)c(OC)c1 (stereo not drawn),0.241% (inactive),–
Cc1cc(NC(=O)c2cccc(Cl)c2)ccc1-c1cc2ccccc2oc1=O,8.29% (inactive),–
COc1ccc(-c2onc(C)c2C)cc1S(=O)(=O)NCc1cccs1,10.8% (inactive),–
COc1cc(C(=O)NCCS(=O)(=O)N2CCN(c3ccccc3)CC2)cc(OC)c1OC,7.43% (inactive),–
CC1=C(c2ccc(C)c(C)c2)S(=O)(=O)NC1=NCc1ccccc1Cl,0.753% (inactive),–
Cc1cc(=O)[nH]c(N/N=C/c2ccc3c(c2)OCCO3)n1,–,39.8 µM (active)
CCOC(=O)N1CCN(CC(=O)c2c(C)[nH]c3ccccc23)CC1,–,35.5 µM (active)
CCN(CC)CCN1C(=O)C(=O)/C(=C(/O)c2ccc(OC)c(OC)c2)C1c1ccccn1 (stereo not drawn),11.8% (inactive),–
Cc1ccc(NC(=O)CSc2nnc3[nH]c(=O)cc(C)n23)cc1Cl,8.4% (inactive),–
CC1=C(C(=O)Nc2ccccc2Cl)C(c2cccs2)n2ncnc2N1 (stereo not drawn),1.5% (inactive),–
CCOC(=O)c1c(C)oc2ccc(N(C(=O)c3ccncc3)S(=O)(=O)c3ccc(CC)cc3)cc12,-2.52% (inactive),–
Cc1cccn2c(=O)c3cc(C#N)c(=O)n(CCCN4CCOCC4)c3nc12,–,25.1 µM (active)
O=C1C(Cl)=C(N2CCOCC2)C(=O)N1c1ccccc1,62.2% (inactive),–
CC(=O)N1CCc2cc(S(=O)(=O)NC(Cc3ccccc3)C(=O)NCc3ccc(C)cc3)ccc21 (stereo not drawn),0.332% (inactive),–
CC(C)CNc1ncnc2c1nnn2C,3.19% (inactive),–
Cc1ccc(C)c(NC(=O)C2CCCN(S(=O)(=O)c3cn(C)cn3)C2)c1 (stereo not drawn),4.47% (inactive),–
CCOC(=O)c1cc2c(=O)n3ccccc3nc2n(CCCOC)c1=NC(=O)C(C)Oc1ccccc1 (stereo not drawn),-2.86% (inactive),–
Clc1ccccc1CSc1nnc(-c2ccco2)c(-c2ccco2)n1,–,7.94 µM (active)
CC(=O)Nc1ccc(S(=O)(=O)N2CCn3cccc3C2C)cc1 (stereo not drawn),–,44.7 µM (active)
Cc1ccc(-n2ncc(C(=O)N(C)Cc3ccccc3)c2-n2cccc2)cc1,2.53% (inactive),–
COc1ccc(Br)c2c1C(=O)CC2,–,35.5 µM (active)
O=C(O)CCC(=O)N(Cc1ccco1)c1nc(-c2ccccc2)cs1,–,44.7 µM (active)
O=[N+]([O-])c1cc(S(=O)(=O)N2CCCC2)ccc1NN=C1CCCC1,-14.2% (inactive),–
O=C(NC1CCN(Cc2ccccc2)CC1)c1ccc(Cn2c(=O)c3ccccc3n(Cc3cccc(F)c3)c2=O)cc1,-1.16% (inactive),–
COc1ccc(Cl)cc1NC(=O)C(C)Sc1nc2c(c(=O)[nH]1)CCCC2 (stereo not drawn),-7.09% (inactive),–

SMILES,"activity change, negative = inhibition",Potency
COc1cccc(-c2nc3n(n2)C(c2ccccc2Cl)C(C(N)=O)=C(C)N3)c1 (stereo not drawn),-0.143% (inactive),–
COc1cccc2c1cc1c(=O)n(CC(=O)N3CCN(c4ccccc4)CC3)nc(C)n12,-4.71% (inactive),–
CCOC(=O)c1ccc(NC(=O)c2c(NCc3cccs3)sc3c2CCCC3)cc1,-32.3% (inactive),–
CCOC(=O)C(=CNc1cccc(C)n1)C(=O)OCC,6.03% (inactive),–
CSc1oc(-c2cccs2)nc1S(=O)(=O)c1ccc(Br)cc1,-4.01% (inactive),–
COc1cccc(C2Nc3cccc4cccc(c34)N2)c1,–,20 µM (active)
COc1ccc(-c2nc(CN3CCN(c4ncccn4)CC3)c(C)o2)cc1C,0.814% (inactive),–
O=S(=O)(c1ccc(Br)cc1)c1nc(-c2ccccc2)oc1N1CCOCC1,-40.2% (inactive),–
CCC(CC)NC(=O)/C=C/c1cccc([N+](=O)[O-])c1,-7.28% (inactive),–
CCOC(=O)C1=C(O)/C(=C/c2cc(C)n(-c3ccccc3)c2C)N=C1C,–,28.2 µM (active)
NS(=O)(=O)c1ccc(NC(=S)NC(=O)c2cccc(Br)c2)cc1,–,15.8 µM (active)
Cn1cc(S(=O)(=O)N2CCC(Cc3ccccc3)CC2)c(=O)n(C)c1=O,-22.8% (inactive),–
CN(C(=O)CSc1nnc(NC(=O)Nc2ccccc2)s1)c1ccccc1,-0.9% (inactive),–
CSc1ncc(Cl)c(C(=O)Nc2ccc(S(=O)(=O)N3CCCC(C)C3)cc2)n1 (stereo not drawn),1.82% (inactive),–
Cc1ccc(-n2nc(CO)c(C(=O)NCCc3ccccc3)n2)cc1,0.121% (inactive),–
Oc1ccc(N=Cc2c(O)ccc3ccccc23)cc1,–,28.2 µM (active)
COC(=O)C1=C(c2ccccc2)c2ccccc2S(=O)(=O)N1CC(=O)Nc1ccccc1C(F)(F)F,-1.13% (inactive),–
COc1ccccc1/C=C/C(=O)NC1CC2CCC1C2 (stereo not drawn),-1.68% (inactive),–
CCOC(=O)C1=C(O)/C(=C/c2ccc(OCC(=O)Nc3ccc(C)cc3)cc2)N=C1C,-27.1% (inactive),–
COc1ccc(CCNC(=O)Cn2c(=O)cc(C(F)(F)F)c3c(C)nn(C)c32)c(OC)c1,3.9% (inactive),–
COc1ccccc1-c1cc(C(F)(F)F)nc(S(=O)(=O)CCCC(=O)Nc2ccc(F)cc2F)n1,-34.2% (inactive),–
Cn1c(SCc2c(F)cccc2Cl)nnc1-c1cnccn1,-5.1% (inactive),–
CCCCOc1ccc(C(=O)N2CC(=O)Nc3ccc(Br)cc3C2c2ccc(F)cc2)cc1 (stereo not drawn),3.05% (inactive),–
Cc1oc2ccc(O)c(CN3CCOCC3)c2c1C(=O)Nc1cccc(Cl)c1C,1.69% (inactive),–
Cc1ccc(C(=O)N/C(=C/C=C/c2ccccc2)C(=O)NCc2ccco2)cc1,0.675% (inactive),–
